Our source for the outcome and AC50 values is PubChem BioAssay (EPA / NIEHS).

Activity calls are given as the source filed them. How the source made its calls: active means hit-call score of the fitted dose curve at least 0.9, where 1 is the maximum; inactive means score below 0.9.

Read-out in this test: Vascular cell adhesion molecule 1 (VCAM1), VCAM1 (gene 7412)
In words: BSK_4H_VCAM1: BioMAP Diversity Plus: 4H Assay for Vascular cell adhesion molecule 1 (VCAM1) Biomarker Activity (AID 2283033). The note with it: primary human endothelial cells (HUVEC); actives raise or lower the signal. As for the experimental part:
BSK_4H is a cell-based, multiplexed-readout assay that uses umbilical vein endothelium, a human vascular primary cell, with measurements taken at 24 hours after chemical dosing in a 96-well plate.BSK_4H_VCAM1 is an assay component measured in the BSK_4H assay. It measures VCAM-1 antibody related to regulation of gene expression using ELISA technology.Data from the assay component BSK_4H_VCAM1 was analyzed into 1 assay endpoint. This assay endpoint, BSK_4H_VCAM1, was analyzed with bidirectional fitting relative to DMSO as the negative control and baseline of activity. Using a type of binding reporter, gain or loss-of-signal activity can be used to understand changes in the signaling as they relate to the gene VCAM1. Furthermore, this assay endpoint can be referred to as a primary readout, because this assay has produced multiple assay endpoints where this one serves a signaling function. To generalize the intended target to other relatable targets, this assay endpoint is annotated to the cell adhesion molecules intended target family, where the subfamily is Immunoglobulin CAM.
The levels of cell surface (or secreted, indicated by the prefix "s") biomarker endpoints were measured by ELISA. Overt cytotoxicity to cells in confluent adherent cultures (all systems other than the BT system) was assessed by measuring total protein levels using sulforhodamine B (SRB) staining in parallel cultures at the time of biomarker measurements, indicated as SRB endpoints. For proliferation assays for adherent cell types, individual cell types are cultured at sub-confluence and relative cell numbers quantified by SRB staining at time points optimized for each system (48 h: 3C and CASM3C systems; 72 h: BT and HDF3CGF systems; 96 h: SAg system). SRB was performed by staining cells with 0.1% SRB after fixation with 10% TCA and reading wells at 560 nm.Viability and proliferation of PBMC (T cells) was quantified by Alamar Blue reduction for the SAg and BT systems. For PBMC viability (referred to as PBMC Cytotoxicity within the assay endpoint names), cells were plated (75,000/well in a 96-well plate) and then chemical samples added for 1 h before addition of activators, SEB and TSST-1 (20 ng/mL final concentration each). Cells were incubated for 90 h. Then, Alamar Blue (20 uL/well) (Invitrogen, Cat DAL1100) was added for 6 h, and the plates were read with a fluorescence microplate reader at 546/580 nm (excitation/emission). For PBMC proliferation, cells were plated and activated as above but incubated for only 16 h prior to addition of Alamar Blue. Plates were read after 6 h.
Regarding `CCOC1Oc2ccc(OS(C)(=O)=O)cc2C1(C)C` (stereo not given), the outcome was inactive.
The same measure, in the same setting: in the case of `[2H]C1([2H])[n+]2ccccc2-c2cccc[n+]2C1([2H])[2H]` it was “inactive”; in that of `CCOc1nc(NC)nc(NC(=O)NS(=O)(=O)c2ccccc2C(=O)OC)n1`, “inactive”; in that of `ClC1C(Cl)C(Cl)C(Cl)C(Cl)C1Cl` (stereo not given), “inactive”.
Take `O=S1OCC2C(CO1)C1(Cl)C(Cl)=C(Cl)C2(Cl)C1(Cl)Cl` (stereo not given): the AC50 is 36.5 µM (active).
Still for that read-out and setting: in the case of `CCC(C)(NC(=O)c1cc(Cl)c(C)c(Cl)c1)C(=O)CCl` (stereo not given) it was 10.5 µM (active).
As for `CNC(=O)CSP(=S)(OC)OC`, the result was inactive.
On the same count and under the same terms, the result for `Cc1[nH]c(=O)n(C(C)(C)C)c(=O)c1Cl` reads “inactive”.
`CN1CSC(=S)N(C)C1`: the AC50 is 16.9 µM (active).
As for `O=[N+]([O-])/N=C1\NCCN1Cc1ccc(Cl)nc1`, the outcome was inactive.
For the compound `CC1(c2ccc(Oc3ccccc3)cc2)OC(=O)N(Nc2ccccc2)C1=O` (stereo not given), the AC50 is 15.3 µM (active).
Still for that read-out and setting: the result for `CCCN(CCC)c1c([N+](=O)[O-])cc(C(F)(F)F)cc1[N+](=O)[O-]` reads 28.2 µM (active).
Turning to `CC(C)OC(=O)Nc1cccc(Cl)c1`, the outcome was inactive.
In the case of `CCC(C)(C)C(=O)OC1=C(c2ccc(Cl)cc2Cl)C(=O)OC12CCCCC2`, the AC50 was 36.6 µM (active).
On to `COP(=O)(OC)OC=C(Cl)Cl`, for which the result was inactive.
On the same count and under the same terms, the result for `COC(=O)c1ccccc1CS(=O)(=O)NC(=O)Nc1nc(OC)cc(OC)n1` reads “inactive”; that for `N#CN`, “inactive”; that for `COc1cc(OC)nc(NC(=O)NS(=O)(=O)c2cc(NC=O)ccc2C(=O)N(C)C)n1`, “inactive”.
Take `COP(=S)(OC)Oc1ccc([N+](=O)[O-])cc1`: the AC50 is 20.1 µM (active).
In the case of `OCCOc1ccccc1`, the outcome was inactive.
As to `CC(C)(C)C(O)/C(=C\c1ccc(Cl)cc1Cl)n1cncn1` (stereo not given), the AC50 was 27.7 µM (active).
For `CNC(=O)/C=C(\C)OP(=O)(OC)OC`, the result was inactive.
Consider `CC1(C)C(C=C(Cl)Cl)C1C(=O)OC(C#N)c1ccc(F)c(Oc2ccccc2)c1` (stereo not given), for which the outcome was inactive.
Still for that read-out and setting: in the case of `O=C(O)C(F)(F)C(F)(F)C(F)(F)C(F)(F)C(F)(F)C(F)(F)C(F)(F)F` it was “inactive”; in that of `O=S(=O)(O)C(F)(F)C(F)(F)C(F)(F)C(F)(F)C(F)(F)C(F)(F)C(F)(F)C(F)(F)F`, “inactive”.
`O=C1c2ccccc2C(=O)N1SC(Cl)(Cl)Cl`: the outcome was inactive.
In the case of `COc1nn(CSP(=S)(OC)OC)c(=O)s1`, the result was inactive.
The same measure, in the same setting: in the case of `O=C(O)COc1ccc(Cl)cc1Cl` it was “inactive”.
Same read-out and setting: in the case of `COC(=O)c1ccccc1S(=O)(=O)NC(=O)Nc1nc(C)nc(OC)n1` it was “inactive”; in that of `Clc1ccccc1-c1nnc(-c2ccccc2Cl)nn1`, “inactive”.
In the case of `N#Cc1c(Cl)c(Cl)c(Cl)c(C#N)c1Cl`, the AC50 was 1.16 µM (active).
`CC(C)(C)C(O)C(Oc1ccc(Cl)cc1)n1cncn1` (stereo not given): the result was inactive.
Still for that read-out and setting: in the case of `CCN(CC)C(=O)SCc1ccc(Cl)cc1` it was “inactive”; in that of `CCCN(CCOc1c(Cl)cc(Cl)cc1Cl)C(=O)n1ccnc1`, “inactive”.
With `Oc1ccc(Cl)cc1Cc1ccccc1`, the AC50 was 31 µM (active) [middle of 6 runs].
`CNC(=O)Oc1ccccc1OC(C)C`: the result was inactive.
Regarding `CCOCN(C(=O)CCl)c1c(C)cccc1CC`, the AC50 is 19.2 µM (active).
`C[C@H]1[C@H](c2ccc(Cl)cc2)SC(=O)N1C(=O)NC1CCCCC1`: the AC50 is 7.61 µM (active).
`COC(=O)c1ccccc1S(=O)(=O)NC(=O)N(C)c1nc(C)nc(OC)n1`: the outcome was inactive.
The same measure, in the same setting: the result for `CCS(=O)(=O)c1cccnc1S(=O)(=O)NC(=O)Nc1nc(OC)cc(OC)n1` reads “inactive”.

The AC50 is the concentration giving half of the maximal activity seen.
